In PubChem BioAssay AID1159580 (chemical genetic matrix, 2015):
The whole screen tested about 5,500 compounds, of which about 2,000 (36%) were called active. Not shown: some 18% with an inconclusive outcome. Rule as the data show it: active = normalized growth mostly below about 0.91 (no sharp cut-off); inconclusive = no clear call, values can overlap the other calls; inactive = mostly above about 0.92. The list shows a part of the results.

Assay: chemical genetic growth profiling, strain panel (AID 1159580);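 also: tested at 20 µM; growth read once vehicle control cultures reached saturation at 30 °C; 1 = growth at the plate median or of vehicle wells; lower values mean less growth of the strain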
Conditions: S. cerevisiae deletion strains, growth OD
[1] = locus YAL040C, strain CLN3, stronger effect = lower value
[2] = locus YCL061C, strain MRC1 (second series), stronger effect = lower value
[3] = locus YDR150W, strain NUM1, stronger effect = lower value
[4] = locus YDR363W, strain ESC2, stronger effect = lower value
[5] = locus YER002W, strain NOP16, stronger effect = lower value
[6] = locus YGR078C, strain PAC10, stronger effect = lower value
[7] = locus YMR307W, strain GAS1, stronger effect = lower value
[8] = locus YNL153C, strain GIM3, stronger effect = lower value
[9] = locus YNL175C, strain NOP13, stronger effect = lower value
[10] = locus YNL197C, strain WHI3, stronger effect = lower value
[11] = locus YNL224C, strain SQS1, stronger effect = lower value
[12] = locus YOR083W, strain WHI5 (second series), stronger effect = lower value
[13] = locus YPL055C, strain LGE1, stronger effect = lower value
[14] = locus YAR019C, strain CDC15, stronger effect = lower value
[15] = locus YBL105C, strain PKC1, stronger effect = lower value
[16] = locus YBR135W, strain CKS1, stronger effect = lower value
[17] = locus YBR136W, strain MEC1, stronger effect = lower value
[18] = locus YBR160W, strain CDC28, stronger effect = lower value
[19] = locus YDL017W, strain CDC7, stronger effect = lower value
[20] = locus YDL028C, strain MPS1, stronger effect = lower value
[21] = locus YDL101C, strain DUN1, stronger effect = lower value
[22] = locus YDL108W, strain KIN28, stronger effect = lower value
[23] = locus YDL132W, strain cdc53, stronger effect = lower value
[24] = locus YDL214C, strain PRR2, stronger effect = lower value
[25] = locus YDR052C, strain DBF4, stronger effect = lower value
[26] = locus YDR054C, strain cdc34, stronger effect = lower value
[27] = locus YDR226W, strain ADK1, stronger effect = lower value
[28] = locus YDR477W, strain SNF1, stronger effect = lower value
[29] = locus YER123W, strain YCK3, stronger effect = lower value
[30] = locus YER133W, strain GLC7, stronger effect = lower value
[31] = locus YFL009W, strain cdc4, stronger effect = lower value
[32] = locus YFL029C, strain CAK1, stronger effect = lower value
[33] = locus YFR003C, strain YPI1, stronger effect = lower value
[34] = locus YFR019W, strain FAB1, stronger effect = lower value
[35] = locus YFR028C, strain CDC14, stronger effect = lower value
[36] = locus YGR040W, strain KSS1, stronger effect = lower value
[37] = locus YGR052W, strain FMP48, stronger effect = lower value
[38] = locus YGR092W, strain DBF2, stronger effect = lower value
[39] = locus YHR030C, strain SLT2, stronger effect = lower value
[40] = locus YHR079C, strain IRE1, stronger effect = lower value
[41] = locus YHR082C, strain KSP1, stronger effect = lower value
[42] = locus YHR205W, strain SCH9, stronger effect = lower value
[43] = locus YIL147C, strain SLN1, stronger effect = lower value
[44] = locus YJL095W, strain BCK1, stronger effect = lower value
[45] = locus YJL128C, strain PBS2, stronger effect = lower value
[46] = locus YJL157C, strain FAR1, stronger effect = lower value
[47] = locus YJR016C, strain ILV3, stronger effect = lower value
[48] = locus YJR066W, strain TOR1 (second series), stronger effect = lower value
[49] = locus YJR066W, strain TOR1, stronger effect = lower value
[50] = locus YKL048C, strain ELM1, stronger effect = lower value
[51] = locus YKL067W, strain YNK1, stronger effect = lower value
[52] = locus YKL101W, strain HSL1, stronger effect = lower value
[53] = locus YKL193C, strain SDS22, stronger effect = lower value
[54] = locus YKL203C, strain TOR2, stronger effect = lower value
[55] = locus YLR113W, strain HOG1, stronger effect = lower value
[56] = locus YLR133W, strain CKI1, stronger effect = lower value
[57] = locus YLR403W, strain SFP1, stronger effect = lower value
[58] = locus YML070W, strain DAK1, stronger effect = lower value
[59] = locus YMR001C, strain CDC5, stronger effect = lower value
[60] = locus YMR205C, strain PFK2 (second series), stronger effect = lower value
[61] = locus YMR277W, strain FCP1, stronger effect = lower value
[62] = locus YNL006W, strain LST8, stronger effect = lower value
[63] = locus YNL020C, strain ARK1, stronger effect = lower value
[64] = locus YNL161W, strain CBK1, stronger effect = lower value
[65] = locus YNL183C, strain NPR1, stronger effect = lower value
[66] = locus YNL207W, strain RIO2, stronger effect = lower value
[67] = locus YNL222W, strain SSU72, stronger effect = lower value
[68] = locus YNL307C, strain MCK1 (second series), stronger effect = lower value
[69] = locus YOL078W, strain AVO1, stronger effect = lower value
[70] = locus YOR061W, strain CKA2, stronger effect = lower value
[71] = locus YOR119C, strain RIO1, stronger effect = lower value
[72] = locus YOR231W, strain MKK1, stronger effect = lower value
[73] = locus YOR329C, strain SCD5, stronger effect = lower value
[74] = locus YPL031C, strain PHO85, stronger effect = lower value
[75] = locus YPL153C, strain RAD53, stronger effect = lower value
[76] = locus YPL204W, strain HRR25, stronger effect = lower value
[77] = locus YPL209C, strain IPL1, stronger effect = lower value
[78] = locus YPL256C, strain CLN2, stronger effect = lower value
[79] = locus YPR025C, strain CCL1, stronger effect = lower value
[80] = locus YPR106W, strain ISR1, stronger effect = lower value
[81] = locus YPR111W, strain DBF20, stronger effect = lower value
[82] = strain NNK1, stronger effect = lower value
[83] = strain TSCII, stronger effect = lower value

Measured: normalized growth

CCCn1cnc2c1c(=O)n(CCCCC(C)=O)c(=O)n2C
inactive: locus YAL013W, strain DEP1, stronger effect = lower value 1.01 | [1] 0.997 | [2] 1.01 | [3] 1.01 | [4] 0.961 | [5] 1.02 | [6] 1.01 | locus YJR075W, strain HOC1, stronger effect = lower value 1.02 | [7] 1.01 | [8] 1.04 | [9] 1.01 | [10] 0.996 | [11] 1.01 | [12] 1.01 | [13] 1.02 | locus YPL241C, strain CIN2, stronger effect = lower value 1.01

COC[C@H]1OC(=O)c2coc3c2[C@@]1(C)C1=C(C3=O)C2CCC(=O)[C@@]2(C)C[C@H]1OC(C)=O (some centres undefined)
inactive: [6] 0.994 | [9] 1
active: [1] 0.0731 | [2] 0.141 | [3] 0.136 | [4] 0.206 | [5] 0.0648 | locus YGR229C, strain SMI1, stronger effect = lower value 0.0613 | locus YMR263W, strain SAP30, stronger effect = lower value 0.0519 | [7] 0.0665 | locus YNL128W, strain TEP1, stronger effect = lower value 0.143 | [8] 0.101 | [10] 0.0727 | [11] 0.0711 | locus YNL322C, strain KRE1, stronger effect = lower value 0.33 | [12] 0.359 | [13] 0.119

CC1SC(c2cccnc2)N(c2ccc(Cl)cc2)C1=O (centres undefined)
inactive: [14] 0.948 | [15] 0.971 | [16] 0.964 | [17] 0.959 | [18] 0.967 | [19] 0.972 | [20] 0.955 | [21] 0.928 | [22] 0.951 | [27] 0.932 | [31] 0.931 | [32] 0.926 | [33] 0.972 | [35] 0.945 | [38] 0.904 | [39] 0.871 | [42] 0.725 | [43] 0.952 | [45] 0.987 | [47] 0.926 | [48] 0.704 | [50] 0.922 | [52] 0.779 | [53] 0.947 | [58] 0.694 | [59] 0.936 | [61] 0.969 | [62] 0.967 | [64] 0.953 | [66] 0.91 | [67] 0.96 | [69] 0.937 | [70] 0.919 | [73] 0.953 | [77] 0.969 | [79] 0.961 | [80] 0.957 | [81] 0.965 | [82] 0.944 | [83] 0.946
active: [23] 0.894 | [24] 0.6 | [25] 0.906 | [26] 0.828 | [28] 0.411 | [29] 0.466 | [30] 0.421 | [34] 0.43 | [36] 0.397 | [37] 0.374 | [40] 0.441 | [41] 0.4 | [44] 0.215 | [46] 0.635 | [49] 0.284 | [51] 0.673 | [54] 0.331 | [55] 0.455 | [56] 0.478 | [57] 0.346 | [60] 0.64 | [63] 0.599 | [65] 0.393 | [68] 0.462 | [71] 0.295 | [72] 0.47 | [74] 0.434 | [75] 0.47 | [76] 0.46 | [78] 0.435

CC1SC(c2cccnc2)N(c2ccc(F)cc2F)C1=O (centres undefined)
inactive: [14] 1 | [15] 0.987 | [16] 0.982 | [17] 0.99 | [18] 0.983 | [19] 0.985 | [20] 0.994 | [21] 0.985 | [22] 1 | [23] 0.981 | [24] 1.01 | [25] 0.981 | [26] 0.981 | [27] 0.974 | [28] 0.981 | [29] 0.942 | [30] 0.99 | [31] 0.981 | [32] 0.997 | [33] 0.991 | [34] 0.933 | [35] 0.979 | [36] 0.974 | [37] 0.931 | [38] 0.965 | [39] 1.01 | [40] 0.972 | [41] 0.925 | [42] 1 | [43] 0.992 | [44] 0.946 | [45] 0.988 | [46] 1 | [47] 0.986 | [48] 0.966 | [49] 0.82 | [50] 1 | [51] 1.02 | [52] 1.02 | [53] 0.973 | [54] 0.965 | [55] 0.957 | [56] 1.01 | [57] 0.976 | [58] 1.02 | [59] 0.984 | [60] 1.02 | [61] 0.978 | [62] 0.986 | [63] 1.01 | [64] 0.976 | [65] 0.968 | [66] 0.975 | [67] 0.983 | [68] 1 | [69] 0.976 | locus YOL136C, strain PFK27, stronger effect = lower value 1.03 | [70] 0.995 | [71] 0.833 | [72] 0.936 | [73] 0.979 | [74] 0.981 | [75] 0.968 | [76] 0.972 | [77] 0.979 | [78] 0.954 | [79] 0.984 | [80] 1 | [81] 0.998 | [82] 0.992 | [83] 0.985
